The values that follow come from PubChem BioAssay (Tox21).

Structures are written as SMILES. Results filed as inconclusive are left out. A call without a number means that no potency is given here. Active and inactive are the calls of the source. Calls come from the whole dose curve.

Chain of Beta-2 adrenergic receptor (Homo sapiens) (P07550 whole entry, looked up): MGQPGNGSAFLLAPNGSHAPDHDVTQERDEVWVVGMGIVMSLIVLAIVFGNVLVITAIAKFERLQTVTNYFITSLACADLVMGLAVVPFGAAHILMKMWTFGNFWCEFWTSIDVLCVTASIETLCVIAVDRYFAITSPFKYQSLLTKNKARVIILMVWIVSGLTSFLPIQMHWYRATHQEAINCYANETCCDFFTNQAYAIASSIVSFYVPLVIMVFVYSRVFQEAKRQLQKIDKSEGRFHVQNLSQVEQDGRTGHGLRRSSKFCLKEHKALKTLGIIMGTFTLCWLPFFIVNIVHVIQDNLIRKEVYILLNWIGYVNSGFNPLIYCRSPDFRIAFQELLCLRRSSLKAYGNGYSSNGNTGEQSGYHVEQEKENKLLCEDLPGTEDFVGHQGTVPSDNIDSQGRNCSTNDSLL

The experiment addresses Beta-2 adrenergic receptor (Homo sapiens) (UniProt P07550). As to the kind of experiment: Adrenergic beta2 receptor (ADRB2) small molecule agonists, cell-based qHTS assay (AID 1963593). The note with it: CHO-ADRB2 cells, cAMP HTRF, 30 min; series mostly up to 92.4 µM. From the text: National Center for Advancing Translational Sciences [NCATS]
Division of Preclinical Innovation [DPI]
U.S. Environmental Protection Agency [EPA]
National Institutes of Environmental Health Sciences [NIEHS]
National Toxicology Program [NTP]
U.S. Food and Drug Administration [FDA]
Beta adrenergic receptors (Beta-ARs) belong to the G-protein coupled receptor (GPCR) superfamily, includes three subtypes - beta1, beta2, and beta3. Beta1-AR is the predominant receptor subtype expressed in the heart, and beta2-AR is expressed in the kidney, lung, blood vessel and in the heart, and beta3 is found in the adipocytes. Beta1 and 2 ARs couple to Gs protein and elevate cyclic adenosine mono phosphate (cAMP), which activates protein kinase A and leads to the downstream signaling responsible for the physiological actions. Beta-AR agonists or antagonists are the most prescribed therapeutic agents for heart failure and asthma, and these were one of the first target receptors for the rational drug design. Tox21 10K compound library was screened using the cAMP-Gs dynamic assay (Cisbio Bioassays, Shelton, CT) to identify agonists/antagonists of the Gs-coupled human adrenergic, beta2 receptor (ADRB2) in the CHO-ADRB2 cell line (Codex BioSolutions, Inc. Gaithersburg, MD), which stably over-expresses ADRB2. The principle of cAMP-Gs dynamic assay is based on HTRF technology, which facilitates the fluorescence resonance energy transfer (FRET) between donor Europium cryptate and acceptor d2-labeled cAMP. The cAMP generated within cells competes with the red acceptor, d2-labled cAMP, for binding to the monoclonal anti-cAMP-cryptate (Europium donor). An increase in intracellular cAMP leads to the disruption of FRET signal, and the signal is inversely proportional to the cAMP concentration. Isoproterenol HCl (Sigma-Aldrich, St. Louis, MO) was used as a positive control in the screening.
Tox21 Assay Protocol Summary:
CHO-ADRB2 cells were dispensed at 1,000/well in 4uL assay medium into white/solid 1536-well plates (Greiner Bio-One North America Inc., Monroe, NC) using a Multidrop Combi dispenser (ThermoFisher Scientific, Waltham, MA). The assay plates were incubated at 37C and 5% CO2 for an overnight (18-20hr). Then positive control and test compounds dissolved in DMSO were transferred to the assay plates at 23nL using a Pintool station (Wako, San Diego, CA). Following the compound and positive control transfer, 1uL stimulation mix containing 100uM IBMX and 25uM Ro-20-1724 was added to each well of the assay plates using BioRAPTR Flying Reagent Dispenser (FRD, Beckman Coulter, Brea, CA). The assay plates were incubated at room temperature for 0.5hr. Then 2.5ul each d2-labled cAMP and anti-cAMP-cryptate solutions were added separately to each well of the assay plates using an FRD and the assay plates were incubated at room temperature for 1hr.
A general note: In qHTS, concentration-response curves come from the screen itself.
As for `CN(C)C`, the Potency entry is “inactive”. Regarding `O=[N+]([O-])c1ccccc1C(F)(F)F`, the Potency entry is “inactive”. The entry for `C[C@H]1C[C@@H]2[C@H]([C@@H](O)C[C@@]3(C)[C@H]2CC[C@]3(O)C(=O)CO)[C@@]2(C)C=CC(=O)C=C12` is “inactive”. The entry for `COCCCN` is “inactive”; for `CN(C)CCOC(C)(c1ccccc1)c1ccccn1` (stereo not given) it is “inactive”. To `CCc1cccc2c3c([nH]c12)C(CC)(CC(=O)O)OCC3` (stereo not given) belongs “inactive”; to `CC1(C)OC[C@@H]2O[C@@]3(C(=O)O)OC(C)(C)O[C@H]3[C@@H]2O1`, “inactive”. In the case of `CC1=CC[C@H]2C[C@@H]1C2(C)C`, the Potency result was “inactive”.

On to `CC(=O)[C@H]1CC[C@H]2[C@@H]3CC=C4C[C@@H](O)CC[C@]4(C)[C@H]3CC[C@]12C`, for which the Potency entry is “inactive”. To `CC1COC(=O)O1` (stereo not given) belongs “inactive”; to `NC(CO)(CO)CO`, “inactive”; to `C/C=C1/CC2C=CC1C2` (stereo not given), “inactive”. To `C=C(C)C(=O)O` belongs “inactive”; to `COCC(C)O` (stereo not given), “inactive”; to `Cc1cc(CC(=O)O)n(C)c1C(=O)c1ccc(Cl)cc1`, “inactive”. For the compound `CCCCC1(COC(=O)CCC(=O)O)C(=O)N(c2ccccc2)N(c2ccccc2)C1=O`, the Potency entry is “inactive”. The entry for `Cc1cc(Cc2ccc(N)c(C)c2)ccc1N` is “inactive”; for `O=C1O[C@H]([C@H](O)CO)C(O)=C1O` it is “inactive”; for `OC[C@H]1O[C@H](O[C@]2(CCl)O[C@H](CCl)[C@@H](O)[C@@H]2O)[C@H](O)[C@@H](O)[C@H]1Cl` it is “inactive”.

In the case of `COC(=O)C1CCC(C(=O)OC)CC1` (stereo not given), the Potency entry was “inactive”. The entry for `NC(=O)OCC(COC(N)=O)c1ccccc1` is “inactive”; for `CC(=O)Nc1nnc(S(N)(=O)=O)s1` it is “inactive”; for `CCCCCCC=O` it is “inactive”. To `CCCCOC(=O)c1ccc(O)cc1` belongs “inactive”. The entry for `CCCCC(CC)CO` (stereo not given) is “inactive”. As for `c1ccc2cc3ccccc3cc2c1`, the Potency entry is “inactive”. To `Nc1ccc(S(=O)(=O)Nc2nccs2)cc1` belongs “inactive”; to `CCCCCC1=CCCC1=O`, “inactive”; to `C=Cc1cccc(C)c1`, “inactive”. To `Cc1cccc2n[nH]nc12` belongs “inactive”; to `C=CCOC(=O)c1ccccc1C(=O)OCC=C`, “inactive”; to `Cc1ccc(S(=O)(=O)NCl)cc1`, “inactive”. For the compound `NNCCc1ccccc1`, the Potency result was “inactive”.

Turning to `Cc1cc(=O)[nH]c(C(C)C)n1`, the Potency entry was “inactive”. The entry for `Cc1c(N(C)C)c(=O)n(-c2ccccc2)n1C` is “inactive”; for `O=[N+]([O-])c1cccc(Cl)c1` it is “inactive”; for `Cc1[nH]c(=O)c(C#N)cc1-c1ccncc1` it is “inactive”.

Consider `NCCS(=O)(=O)O`, for which the Potency entry was “inactive”. Take `COC(=O)c1ccccc1`: the Potency result is “inactive”.

On to `C=C(C)CNCC`, for which the Potency result is “inactive”.
